CYP2C9 activ: CYP2C9 (human) activation; P11712; recombinant CYP2C9, luciferin-H conversion, luminescence; hits give high values; factor 1 = untreated enzyme, 0 = blocked; activation factor at 5 µM; 96,000 compounds, 1.4% hits; AID 1024;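 active means activation factor of 2 or more for CYP2C9 at a 5 µM dose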;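 further: 0 = sulfaphenazole-blocked wells and 1 = vehicle-only wells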
CYP2C19 activ: activators of human cytochrome P450 2C19; AID 1025; 96,000 tested, under 10 active; activation factor at 5 µM; recombinant CYP2C19, luciferin-H EGE luminescence; hits give high values; 0 = fully inhibited enzyme, 1 = untreated enzyme; P33261;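 active means activation factor of at least 2 at 5 µM in the primary screen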;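 further: 0 = wells with 2.5 mM tranylcypromine and 1 = vehicle-only wells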
CYP2C19 inh: blocks human cytochrome P450 2C19. P33261. CYP2C19 Supersomes, luciferin-H EGE luminescence, 30 min. inhibition, % at 5 µM. 96,000 compounds, 21% hits. AID 778;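 active means CYP2C19 inhibition above a set limit at 5 µM in the primary screen, cut at about 50% in these data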;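 further: plate controls were negative control wells for no effect and 2.5 mM tranylcypromine positive control for full effect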
Mac1 fbg enh: increases human CD11b/CD18 adhesion to fibrinogen; K562 CD11b/CD18 adhesion to fibrinogen, ATPlite luminescence; 93,000 compounds, 0.07% hits; AID 1499; P05107+P11215; activation, % at 10 µM;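 active means 10 µM primary screen giving 50% or more activity, confirmed by 40% or more on retest at that dose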
Target sequence (P05107 whole entry, looked up, other chains not shown): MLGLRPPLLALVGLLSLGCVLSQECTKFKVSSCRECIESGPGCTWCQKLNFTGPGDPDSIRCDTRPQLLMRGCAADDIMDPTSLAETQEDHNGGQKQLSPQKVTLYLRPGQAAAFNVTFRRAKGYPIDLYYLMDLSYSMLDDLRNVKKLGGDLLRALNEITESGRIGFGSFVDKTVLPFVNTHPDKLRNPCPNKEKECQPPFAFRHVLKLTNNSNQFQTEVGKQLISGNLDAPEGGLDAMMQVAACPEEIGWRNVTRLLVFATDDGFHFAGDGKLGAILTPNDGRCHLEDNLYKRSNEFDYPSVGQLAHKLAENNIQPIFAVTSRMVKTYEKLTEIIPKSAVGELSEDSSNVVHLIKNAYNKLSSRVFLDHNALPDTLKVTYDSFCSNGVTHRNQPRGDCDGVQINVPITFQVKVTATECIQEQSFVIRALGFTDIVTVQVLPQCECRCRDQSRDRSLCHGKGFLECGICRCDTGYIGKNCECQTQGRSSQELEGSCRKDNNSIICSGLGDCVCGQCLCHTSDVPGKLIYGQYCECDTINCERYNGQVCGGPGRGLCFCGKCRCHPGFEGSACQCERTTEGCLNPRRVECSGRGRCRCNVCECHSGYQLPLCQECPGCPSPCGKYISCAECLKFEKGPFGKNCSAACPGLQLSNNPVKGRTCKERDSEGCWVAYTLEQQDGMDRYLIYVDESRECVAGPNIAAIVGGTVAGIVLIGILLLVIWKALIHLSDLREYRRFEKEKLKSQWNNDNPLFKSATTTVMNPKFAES
CD11b adhes inh: CD11b/CD18-fibrinogen binding inhibition. P05107+P11215. K562 CD11b/CD18 adhesion to fibrinogen, ATPlite luminescence; Mn2+ added to activate the integrin. inhibition, % at 10 µM. 93,000 compounds, 0.54% hits. AID 1497;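 active means primary inhibition of 50% or more at 10 µM, then 40% or more on retest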
CYP2C9 inh: human CYP2C9 inhibition | P11712 | CYP2C9 Supersomes, luciferin-H conversion, luminescence | inhibition, % at 5 µM | 96,000 compounds, 20% hits | AID 777;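 active means blocking of liver enzyme CYP2C9 beyond about 50% at 5 µM, limit read from the data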
An asterisk follows results filed as active; x = no result shown. Compounds with a hit are over-represented: about 28% of the library has one in this group of screens.

SMILES | CYP2C9 activ | CYP2C19 activ | CYP2C19 inh | Mac1 fbg enh | CD11b adhes inh | CYP2C9 inh
Clc1ccc(Sc2oc(/C=N/n3cnnc3)cc2Br)cc1 | 0.9 | 0.1 | 91* | -4 | 2 | 5
COc1cccc(C(O)c2nc3ccccc3n2C(C)C)c1 (stereo unspecified) | 0.8 | 0.1 | 91* | 0 | 0 | 23
COC(=O)c1cccc(NC(=O)c2nn(C(C)C)c(=O)c3ccccc23)c1 | 0.6 | 0.9 | 7 | -4 | 11 | 39
Cc1onc(-c2ccccc2Cl)c1C(=O)Nc1ccc2c(c1)OCO2 | 0.5 | 0.3 | 71* | x | x | 53*
C=CCn1c(SCc2c(F)cccc2Cl)nnc1-c1ccco1 | 1.2 | 0 | 96* | -1 | -1 | -23
O=C1CSC(c2cn(-c3ccccc3)nc2-c2cccs2)N1Cc1ccccc1 (stereo unspecified) | 1 | 1.1 | -10 | -3 | 3 | 2
N#Cc1c(N)nc2c(c1-c1ccccc1)CCCC2 | 1.2 | 0.9 | 14 | 0 | -21 | -25
CCOC(=O)C1CCN(C(=O)CS(=O)Cc2nc(-c3ccc(C)cc3)oc2C)CC1 (stereo unspecified) | 0.3 | 0.6 | 40 | 0 | -4 | 67*
Cc1[nH]c2ccc(C(=O)OCCN(C)C)cc2c1C | 0.8 | 0.1 | 86* | 0 | -14 | 23
C=CCN1C(=O)C2(/C(=C(\O)c3ccc4c(c3)OCCO4)C(=O)C(=O)N2CCCOC)c2ccccc21 (stereo unspecified) | 1.3 | 1.1 | -15 | -3 | -6 | -25
Cc1nc(CN2CCN(C(=O)c3ccc(Br)cc3)CC2)cs1 | 1.2 | 0.9 | 14 | 0 | -2 | -16
COc1ccc(S(=O)(=O)N2CCN(c3nc4ccccc4nc3-n3nc(C)cc3C)CC2)cc1 | 0.4 | 0.9 | 14 | 3 | -21 | 59*
CC1=C(C(=O)Nc2ccccc2F)C(c2ccsc2)C2=C(CC(c3ccccc3)CC2=O)N1 (stereo unspecified) | 0.9 | 0.2 | 79* | 0 | 6 | 6
Cn1nc(C(=O)Nc2nc3ccccc3[nH]2)c2ccccc2c1=O | x | x | x | -5 | -3 | x
CCN(CCCNS(=O)(=O)c1ccc2c(c1)CCN2C(C)=O)c1cccc(C)c1 | 0.7 | 0.4 | 62* | 0 | 1 | 32
COc1ccccc1N(CC(=O)NC(C)C)S(=O)(=O)c1cccs1 | x | x | x | 5 | -16 | x
Cc1ccc(C)c(-n2c(SCC(=O)Nc3nonc3C)nnc2-c2ccoc2C)c1 | 0.2 | 0.6 | 36 | 4 | -3 | 82*
c1ccc(Oc2nc(Oc3ccccc3)nc(N3CCOCC3)n2)cc1 | 0.5 | 0.4 | 60* | -3 | -5 | 49
COC(=O)c1c[nH]n2c(=O)cc(C)nc12 | 1.1 | 1.1 | -14 | -1 | 18 | -10
Cn1c(=O)c2c(nc(NCc3cccnc3)n2Cc2cccc(C(F)(F)F)c2)n(C)c1=O | 0.3 | 0.5 | 53* | -1 | -1 | 69*
CCOc1ccc(-c2csc(Cn3c(CN4CCN(C)CC4)nc4ccccc4c3=O)n2)cc1 | x | x | x | 6 | -2 | x
Cc1cc(N2CCN(Cc3ccccc3)CC2)n2nc(C)c(-c3ccccc3)c2n1 | 0.9 | 0.8 | 16 | 0 | 40 | 15
COc1ccc(S(=O)(=O)Nc2cc3c(C(C)=O)c(C)oc3c3ccccc23)cc1 | 0.2 | 0.1 | 93* | -5 | 20 | 84*
COC(=O)c1c(-c2ccc(OC)c(OC)c2)csc1N | 0.5 | 0.4 | 60* | -4 | -3 | 46
CCOC(=O)c1nn(-c2ccc(F)cc2)c2c1CC/C2=C/c1ccccc1 | x | x | x | 13 | -2 | x
SMILES | CYP2C9 activ | CYP2C19 activ | CYP2C19 inh | Mac1 fbg enh | CD11b adhes inh | CYP2C9 inh
COc1ccc(C(=O)NCC2OCCc3ccccc32)c(O)c1 (stereo unspecified) | 0.5 | 0.1 | 90* | -1 | -31 | 51*
O=C(c1cnc(N2CCN(c3ncccn3)CC2)c2ccccc12)N1CCN(c2ncccn2)CC1 | 0.4 | 0.6 | 42 | 0 | 22 | 64*
CCCNS(=O)(=O)c1cccc(C(=O)NC2CCCc3ccccc32)c1 (stereo unspecified) | 0.1 | 0.2 | 78* | 7 | -44 | 89*
COc1cc(C(=S)N2CCCC2)ccc1O | 1.6 | 0.1 | 88* | 1 | 13 | -61
COc1ccc(S(=O)(=O)NCc2ccc(C)cc2)cc1 | 1.8 | 0 | 99* | -3 | 5 | -75
CCOC(=O)C1CCCN(C(=O)c2sc3nc(-c4ccc(OC)cc4)cn3c2C)C1 (stereo unspecified) | 0.6 | 0.6 | 43 | x | x | 39
CC(CC(=O)O)CC1=NS(=O)(=O)c2ccccc2N1 (stereo unspecified) | 1 | 1 | 5 | -6 | -7 | 4
COC(=O)c1nn(-c2ccc(Cl)cc2)c(=O)cc1Sc1ccccn1 | 1 | 0.9 | 11 | 1 | -29 | 4
Cc1noc(C)c1C(=O)OCC(=O)c1c(N)n(CC(C)C)c(=O)n(C)c1=O | 0.6 | 1 | 1 | -3 | 9 | 38
O=C(NC1CCCc2ccccc21)C1CCCN(S(=O)(=O)c2cnc[nH]2)C1 (stereo unspecified) | 0.4 | 0.1 | 92* | 0 | 5 | 60*
O=C(NCCN1C(=O)C2C3C=CC(C3)C2C1=O)Nc1ccccc1O (stereo unspecified) | 0.8 | 0.2 | 77* | -5 | -6 | 17
CCOc1ccc(CC2S/C(=N/c3ccccn3)NC2=O)cc1 (stereo unspecified) | 0.8 | 0.3 | 72* | -2 | -5 | 22
CCOC(=O)c1cnn(-c2ccccc2)c1-n1cccc1C(=O)C(=O)Nc1ccc(F)cc1 | 0.3 | 0.6 | 39 | 2 | 8 | 75*
COc1cccc(-c2noc(C3CCCN(C(=O)Cc4ccccc4)C3)n2)c1 (stereo unspecified) | 0.6 | 0.7 | 30 | 0 | 1 | 41
CCc1nnc(NC(=O)CSc2nnc(Cc3ccc(OC)cc3)o2)s1 | 0.5 | 0.9 | 13 | -2 | -7 | 53*
O=C(COC(=O)c1cccc2ccccc12)Nc1ncc(C(F)(F)F)cc1Cl | 0.8 | 0.6 | 42 | -1 | -47 | 24
NNC(=O)c1ccc([N+](=O)[O-])c(CS(=O)(=O)c2ccc(Cl)cc2)c1 | 0.7 | 0.3 | 75* | 5 | -5 | 33
COc1ccc(N2CCN(C(=O)CCNS(=O)(=O)c3ccc(Br)s3)CC2)cc1 | 0.1 | 0.2 | 80* | 8 | -6 | 91*
CC1=C(C(N)=O)C(c2ccncc2)n2nc(-c3ccccc3Cl)nc2N1 (stereo unspecified) | 0.9 | 0.8 | 22 | -2 | 0 | 6
O=C(c1ccco1)N1CCN(c2cc(C(F)(F)F)nc3ncnn23)CC1 | 1.1 | 1 | -3 | -2 | 10 | -5
Fc1ccc(CN2CCN(c3ncccn3)CC2)cc1 | 0.9 | 0.4 | 57* | 0 | -33 | 13
N#Cc1c(NC(=O)CSC2=NCCS2)sc2c1CCCC2 | 1 | 1.1 | -7 | -1 | 6 | 4

Compound activity from PubChem BioAssay.
